Some test systems named below: NCI-H226 lung; NCI-H322M lung; HOP-62 NSCLC; NCI-H460 lung; HOP-92 NSCLC; NCI-H522 lung; A549/ATCC NSCLC; 786-0 renal; COLO 205 colon.
What all share (assay): NCI-60 one-dose screen, 48 h (100 = growth as untreated, 0 = no growth, -100 = all killed)
Holding throughout (settings): 10 µM unless noted

About 83,000 compounds went through this panel and 20% of them were active in at least one assay; those are over-represented in the sample as a whole.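 Growth was measured after 48 h exposure to one concentration of compound in 96-well plates. Values under 10 count as active.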 Values without a mark were called inactive. Activity calls are given as the source filed them.

As to `CN1C(=O)C(=Cc2cn(Cc3ccccc3)c3ccccc23)C(=O)N(C)C1=O`, the growth is -71% (active) in the test with NCI-H226 lung; 72.3% in the test with NCI-H322M lung; 73.6% with HOP-62 NSCLC; 0.11% (active) with NCI-H460 lung; 65.1% in the test on HOP-92 NSCLC; 92.6% in the test on NCI-H522 lung. For the same molecule, the growth is 81.7% in the test with A549/ATCC NSCLC, 93.9% with 786-0 renal and 1.43% (active) in the test on COLO 205 colon.
Turning to `CC(=O)Oc1ccccc1C(=O)NCCC[Se]C#N`, the growth is -22.8% (active) in the test with NCI-H226 lung; -38.8% (active) in the test with HOP-62 NSCLC; 1.89% (active) in the test on NCI-H460 lung; -18.5% (active) in the test on HOP-92 NSCLC; 65.2% in the test with NCI-H522 lung; 28.2% in the test with A549/ATCC NSCLC. The values for the growth with 786-0 renal and in the test with COLO 205 colon were 104% and 112%, respectively.
In the case of `CC(=O)Nc1nc2c(s1)CC[C@@]1(C)C2=CC[C@H]2[C@@H]3CC[C@H](O)[C@@]3(C)CC[C@@H]21`, the growth is 89.9% with NCI-H226 lung; 79.8% with NCI-H322M lung; 67.1% in the test with HOP-62 NSCLC; 27.3% in the test with NCI-H460 lung; 84.7% with HOP-92 NSCLC; 51.6% with NCI-H522 lung. Besides, the growth in the test on A549/ATCC NSCLC was 56%; in the test on 786-0 renal, 35.7%; in the test on COLO 205 colon, 72.2%.
In the case of `COC(=O)[C@@H](C)C[C@H](Cc1ccccc1)NC(=O)c1nc([C@@H](C[C@H](C(C)C)N(C)C(=O)[C@@H](NC(=O)[C@H]2CC(=O)CCN2C)C(C)C)OC(C)=O)sc1C(C)C`, the growth is -25.2% (active) in the test with NCI-H226 lung; 30.1% in the test on NCI-H322M lung; 15.6% in the test on HOP-62 NSCLC; 3.43% (active) in the test on NCI-H460 lung; 34.8% with HOP-92 NSCLC; -30.5% (active) in the test with NCI-H522 lung. Besides, the growth with A549/ATCC NSCLC was 18.7%; with 786-0 renal it was 6.83% (active); in the test with COLO 205 colon, -39.9% (active).
In the case of `COC(=O)CCc1c[nH]c2ccc(N(CCCl)CCCl)cc12`, the growth was 79% with NCI-H226 lung; 95.1% in the test with NCI-H322M lung; 47.5% in the test on HOP-62 NSCLC; 17.4% with NCI-H460 lung; 84.4% in the test on HOP-92 NSCLC; 42.3% in the test with NCI-H522 lung. The growth in the test with A549/ATCC NSCLC is 44%; in the test on 786-0 renal, 24.8%; in the test on COLO 205 colon, 68.8%.
On to `O=[N+]([O-])CC(c1ccccc1Cl)c1c(-c2ccccc2)[nH]c2ccccc12` (configuration not stated), for which the growth in the test with NCI-H226 lung was 30.9%; with NCI-H322M lung, 42.7%; with HOP-62 NSCLC, 30.3%; in the test on NCI-H460 lung, 22.9%; in the test on HOP-92 NSCLC, 36.1%; in the test with NCI-H522 lung, -10.9% (active). In addition, the growth was 31.5% with A549/ATCC NSCLC, 25.2% with 786-0 renal and 15% in the test with COLO 205 colon.
As for `COC(=O)[C@@H](C)C[C@H](Cc1ccccc1)NC(=O)c1csc([C@@H](C[C@H](C(C)C)N(C)C(=O)[C@@H](NC(=O)C23CC(NC(C)=O)(C2)C3)C2CC2)OC(C)=O)n1`, the growth with NCI-H226 lung is 107%; in the test with NCI-H322M lung it was 105%; in the test with HOP-62 NSCLC, 67.9%; in the test with NCI-H460 lung it was 36.6%; in the test on HOP-92 NSCLC, 38.5%; with NCI-H522 lung, 2.4% (active). Also, the growth with A549/ATCC NSCLC was 93.5%; in the test on 786-0 renal, 65%; in the test on COLO 205 colon, 32.5%.
Turning to `CCCCCCCCCCCCNC(c1ccccc1)C(O)c1ccccc1` (configuration not stated), the growth was 103% in the test with NCI-H226 lung; 88.2% with NCI-H322M lung; 90.3% in the test on HOP-62 NSCLC; 93.4% in the test on NCI-H460 lung; 80.7% in the test on HOP-92 NSCLC; 69.1% in the test on NCI-H522 lung. Further, the growth in the test on A549/ATCC NSCLC was 84.7%; in the test on 786-0 renal, 79.3%; in the test with COLO 205 colon, -30.7% (active).
For `COC(=O)C12CC(NC(=O)c3csc([C@@H](C[C@H](C(C)C)N(C)C(=O)[C@@H](NC(=O)[C@H]4CCCCN4C)C(C)C)OC(C)=O)n3)(C1)C2`, the growth in the test on NCI-H226 lung was 10.6%; in the test on NCI-H322M lung, 41.9%; with HOP-62 NSCLC, 6.07% (active); in the test on NCI-H460 lung, 5.4% (active); in the test on HOP-92 NSCLC, 52.8%; with NCI-H522 lung, -23.6% (active). The growth with A549/ATCC NSCLC is 16.6%; with 786-0 renal, 18.2%; in the test with COLO 205 colon, -60.1% (active).
Regarding `CCOC(=O)[C@@H](C)C[C@H](Cc1ccccc1)NC(=O)c1csc([C@@H](C[C@H](C(C)C)N(C)C(=O)[C@H](CC)NC(=O)[C@H]2CCCCN2C)OC(C)=O)n1`, the growth is 65.2% in the test on NCI-H226 lung; 20.2% with HOP-62 NSCLC; 6.53% (active) in the test on NCI-H460 lung; 41.5% in the test on HOP-92 NSCLC; -22.8% (active) in the test with NCI-H522 lung; 7.92% (active) with A549/ATCC NSCLC. The growth is 8.33% (active) in the test with 786-0 renal and -61.6% (active) in the test on COLO 205 colon.
On to `CCCCCC1(CCBr)C(=O)NC(=O)NC1=O`, for which the growth is 104% with NCI-H226 lung; 118% with NCI-H322M lung; 107% with HOP-62 NSCLC; 108% in the test with NCI-H460 lung; 85.1% in the test on HOP-92 NSCLC; 100% with NCI-H522 lung. The growth with A549/ATCC NSCLC was 98.3%; in the test on 786-0 renal it was 95.9%; in the test on COLO 205 colon it was 110%.

Values taken from PubChem BioAssay (NCI).
